Screening data (PubChem BioAssay)
In the library only some 4.7% were active in any assay of this set; here they are far more common.
D1 antagonist: human D1 dopamine receptor antagonism; P21728; HEK293 TREx D1 cells, calcium flux, dopamine EC80; stronger effect = lower value; activity change, negative = inhibition, % at 10 µM; actives 3.2% (n = 360,000); AID 504652; in the data active = activity change below about -30%; note: % is set by controls: 0 for no effect and ±100 for the full control effect
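Inducible Hek293 Trex D1 cells (tetracycline, overnight, 30 C). Calcium dye 30–90 min RT. Antagonist mode: EC80 dopamine added after 180 s compound read.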
D1 ag: agonists of human D1 dopamine receptor; HEK293 T-REx D1 cells, calcium flux, agonist mode; activation, % at 2 µM; actives 1% (n = 360,000); note: 0% is about no effect
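Inducible HEK293 T-REx D1 cells, force-coupled to calcium signalling, were plated at 4000 cells/well with tetracycline and held overnight at 30 C. After no-wash calcium dye loading, compound-evoked calcium rise over 180 s flagged agonists.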
D1 PAM: human D1 dopamine receptor positive modulation. P21728. HEK293 TREx D1 cells, calcium flux, dopamine EC20 potentiation. potentiation, % at 10 µM. actives 0.036% (n = 360,000); in the data active = potentiation above about 30%; note: 0% is about no effect
TRHR PAM: TRH receptor (human) allosteric enhancement. P34981. TRHR cells, fluo-8 calcium fluorescence, EC20 TRH enhancement. enhancement, % at 2 µM. actives 0.66% (n = 360,000). AID 493056; in the data active = enhancement above about 30%; note: 0% is about no effect
Target sequence (P34981 whole entry, looked up): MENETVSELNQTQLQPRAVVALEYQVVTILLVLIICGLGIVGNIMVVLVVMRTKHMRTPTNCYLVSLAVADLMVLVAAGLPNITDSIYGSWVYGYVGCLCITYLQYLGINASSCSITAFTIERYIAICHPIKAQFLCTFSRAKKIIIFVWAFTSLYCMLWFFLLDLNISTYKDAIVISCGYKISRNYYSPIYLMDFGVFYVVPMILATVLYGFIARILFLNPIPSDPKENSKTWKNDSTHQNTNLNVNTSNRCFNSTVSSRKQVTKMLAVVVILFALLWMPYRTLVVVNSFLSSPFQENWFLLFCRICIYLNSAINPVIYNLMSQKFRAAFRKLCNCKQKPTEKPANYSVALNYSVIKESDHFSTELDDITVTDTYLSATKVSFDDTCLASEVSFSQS
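Enhancer read-out: after compound pinning and an initial kinetic agonist-mode read, an EC20 of TRH (10 nM final) was injected and fluo-8 calcium signal (Ex 480/Em 530) followed at 1 s/cycle for 100 cycles in TRHR-expressing cells.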
TRHR agonist: TRH receptor (human) agonism; actives 0.18% (n = 360,000); TRHR cells, calcium flux fluo-8, FDSS agonist mode; P34981; activation, % at 2 µM; note: 0% is about no effect
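Fluo-8-loaded TRHR cells; 10 s baseline, compound added, kinetic Ca2+ fluorescence read 1/s, agonist mode.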
* = called active by the depositor; . = not tested or not shown; ! = a repeat was not active. Cut-off read from the data, not from the text of the source, unless noted: active = activation above about 30%; inactive = the rest.

SMILES	D1 antagonist	D1 ag	D1 PAM	TRHR PAM	TRHR agonist
CCOC(=O)c1c(NC(=O)c2cc(-c3cccc(Cl)c3)on2)sc(C(C)=O)c1C	-8	1	0	6	0
COc1ccc(CCNC(=S)Nc2cccc(C)c2)cc1	1	-1	-6	-6	-1
CCc1ccc(NC(=O)CC2C(=O)OCCN2CC)cc1 (stereo unspecified)	-75*	-1	-5	8	1
Cc1cc(C)c(S(=O)(=O)N/N=C/c2ccc3c(c2)OCO3)c(C)c1	-72*	2	-3	0	1
Cc1cccc(NC(=O)c2ccc3c(=O)n4c(nc3c2)CCCCC4)n1	-37*	3	-8	-3	0
COc1ccc(N2CCN(CC(O)COc3ccc(F)cc3)CC2)cc1 (stereo unspecified)	-66*	12	-22	11	0
CCOc1cc(-c2ccc(OC(=O)c3ccccc3F)cc2)cc(=O)c2c(C)oc(C)c12	-3	2	1	-10	2
Cc1cc(C)c2c(CC(=O)Nc3nnc(CC(C)C)s3)coc2c1	-4	3	-1	1	1
COc1ccc(OC)c(CNC(=O)c2cc3cc4ccc(OC)cc4nc3o2)c1	-10	-1	6	5	0
CCOc1ccc(S(=O)(=O)NCCC(=O)N(C)CC(=O)Nc2ccc(OC)cc2)cc1	-43*	2	-11	15	0
O=C(O)CCCn1cc(NC(=O)COc2ccccc2F)cn1	-39*!	8	1	1	-1
O=C(COc1ccc2c3c(c(=O)oc2c1)CCCC3)NCCCN1CCOCC1	-30*	9	-9	1	0
CC(C)NC(=O)C1CCCN(S(=O)(=O)c2cccc3nonc23)C1 (stereo unspecified)	13	0	-7	2	0
Cc1ncc(CN2CCC(C(=O)Nc3ccc(Oc4cccnc4)cc3)CC2)cn1	-6	3	2	-4	0
O=C(Nc1ccc(F)cc1F)N1CCCN(c2ccc(C(F)(F)F)cn2)CC1	-13	10	-2	-3	0
Cc1ccc(C)c(NC(=O)COC(=O)CCNC(=O)c2ccco2)c1	-50*	1	.	1	0
Cc1ccccc1C[C@H](C(=O)O)N1C(=O)c2ccc(C(=O)O)cc2C1=O	23	2	-9	-6	0
CC(=O)Nc1ccccc1-c1nc2ccccc2n(CC(=O)c2ccc(C)c(C)c2)c1=O	-2	0	-2	9	-1
O=[N+]([O-])c1ccccc1-c1ccc(CN2CCN(c3ccccc3)CC2)o1	-33*	0	-9	-5	0
CC(C)C(=O)NC(=S)Nc1ccc(S(=O)(=O)N(C)Cc2ccccc2)cc1	-35*	2	-11	6	-1
CCOC(=O)[C@H]1[C@H]2COc3ccc(C)cc3[C@@H]2N2C(=O)c3cc(F)ccc3NC(=O)[C@@]12C	-24	-2	-6	6	0
Cc1ccc(-n2nnnc2SCC(=O)Nc2sccc2C#N)cc1	-66*	11	-5	-1	0
Nc1nc(CN2CCN(c3ccccc3)CC2)nc(Nc2ccc(Cl)cc2)n1	-40*	1	-6	0	-1
O=C(NCc1ccc(F)cc1)C(=O)NCC(c1ccco1)S(=O)(=O)c1cccs1 (stereo unspecified)	.	22	-1	-4	0
S=C(NCc1ccc(Cl)cc1Cl)NC1CCCCC1	-33*	30*	-8	-11	2
SMILES	D1 antagonist	D1 ag	D1 PAM	TRHR PAM	TRHR agonist
COc1cc2c(cc1OC)C(c1cccs1)N(C(=O)C(C)C)CC2 (stereo unspecified)	-78*	-1	-11	-4	-1
COCCCNC(=S)N1CCCN(c2nc3cc(C)c(C)cc3cc2C#N)CC1	7	0	-1	2	-1
COc1ccc(C(=O)NCc2cc(C)nc3ccccc23)cc1OC	-8	7	5	2	0
COc1ccc(CCNC(=O)c2cc(-c3ccccn3)nc3ccccc23)cc1	-35*	0	-4	-1	0
Cn1cc(CC(=O)NCCN2CCOCC2)c2ccccc21	-32*	3	-9	-8	0
CC1CC(C)CN(CCCNC(=O)c2cc3c(s2)-c2ccccc2OC3)C1 (stereo unspecified)	1	7	-2	9	2
CCOCCCNC(=O)CN1C(=O)CCn2nc(-c3cccn3C)cc21	-19	-1	-2	-1	1
CC(c1ccccc1C(O)(c1ccccc1)c1ccccc1)N(C)C (stereo unspecified)	-39*	100*	-3	-4	11
O=C(/C=C/c1ccc(Cl)cc1Cl)NCCSCc1ccccc1	-46*	6	-10	-3	2
CCC(=O)N1CCc2cc(S(=O)(=O)NCCC(=O)NCc3ccc(OC)cc3)ccc21	-44*	1	-1	6	0
COc1ccc(-n2c(O)c(/C=N/NS(=O)(=O)c3ccc(C)cc3)c3ccccc3c2=O)cc1OC	-6	53*	1	2	23
CCc1ccccc1NC(=O)CN1C(=O)COc2ccc(S(=O)(=O)N3CCCCCC3)cc21	-46*	4	-2	1	0
Cc1ccc(C)c(N(C)C(=O)c2cc3c(s2)-c2ccccc2OC3)c1	8	-1	2	8	0
CCCCCC(=O)Nc1cccc(C2=NOC3(C2)C[C@H](C(N)=O)N(C(=O)CCCCC)C3)c1 (stereo partly specified)	5	0	4	2	0
COc1ccccc1C(=O)Nc1nnc(SCc2cc(=O)c3ccccc3[nH]2)s1	-11	1	-4	1	0
Cc1nc(CS(=O)(=O)c2ccccn2)sc1C(=O)NNC(=O)c1ccccc1	-32*	1	-6	-1	0
COc1ccc(CNC(=O)C2CCN(c3nc4ccccc4[nH]3)CC2)cc1OC	7	3	2	-13	1
Cc1ccc(O)c(C(=O)c2cc(C#N)c(=O)n(-c3nccs3)c2)c1	-1	331*	4	9	0
CNc1nc(-c2ccc3c(c2)CCN3C(=O)CC(C)(C)C)c(C)s1	-35*	3	2	8	0
CCOC(=O)NN1C(=O)c2ccccc2NC1c1ccccn1 (stereo unspecified)	-30*	3	-3	-3	0
Cc1c(C(=O)Nc2ccc(F)c(F)c2)oc2ccc(S(=O)(=O)N(C)C3CCCCC3)cc12	-24	-2	-2	-1	0
COc1ccc(S(=O)Cc2ccc(C(=O)NCc3cccc(OC)c3)o2)cc1 (stereo unspecified)	-35*	2	-2	-3	0
